Rows were chosen to be rich in hits. Some 7.9% of all compounds tested hit in one or more screens of this group.
LASV entry inh – Lassa virus entry inhibition; Lassa virus pseudotype entry inhibition, cell reporter; Potency, µM (series often up to 37.9 µM), without a hit: at the top dose activity change, negative = inhibition, usual class: inhibitors; 1.2% of 300,000 active; AID 540256; calls by dose curve; tested in HEK293 cells; further: potency means the concentration at half of the fitted maximal effect; nearly all actives have a fitted effect of over 50% in size
MARV entry inh – blocks Marburg virus binding to or entry into cells | Marburg virus pseudotyped entry inhibition, cell reporter | Potency, µM (series often up to 37.8 µM), inactives show at the highest dose activity change, negative = inhibition, hits mostly inhibitors | 1.8% of 300,000 active | AID 540276; calls by dose curve; tested in HEK293 cells; further: potency means the concentration at half of the fitted maximal effect
HCMV antiviral – inhibitors of human cytomegalovirus; HFF cells, HCMV-luciferase reporter, 72 h; hits give low values; activity change, negative = inhibition, % at 57.5 µM; 4.5% of 410,000 active; AID 1259415; in the data active means activity change below about -60%; inconclusive means no clear call, values can overlap the other calls; inactive means above about -39%
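Compounds were evaluated in HFFs infected with an HCMV luciferase reporter virus (MOI 1 PFU/cell). Luciferase in lysates collected 72 h post infection served as the replication measure.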
FMDV antiviral – antivirals against foot and mouth disease virus; FMDV antiviral cell-based qHTS; Potency, µM (highest dose often 57.9 µM), inactives show at the highest dose activity change, negative = inhibition, most hits filed as inhibitors; 1.2% of 410,000 active; AID 1159524; calls by dose curve; tested in HEK293T cells; further: read-out not given here; potency means the concentration at half of the fitted maximal effect; nearly all actives have a fitted effect of over 45% in size
HCV inh – inhibitors of hepatitis C virus infection; AID 651820; Potency, µM (top dose mostly 41.8 µM), for inactives: top-dose activity change, negative = inhibition, hits mostly inhibitors; 3.4% of 340,000 active; Huh7.5.1 HCVcc-Cre infection, luciferase reporter, 44 h; active means well fitted inhibition curve with a large enough effect; inconclusive means small, poorly fitted or top-dose-only effect, or another doubt; inactive means no such curve, though single readings can be large or run the other way; further: potency means the concentration at half of the fitted maximal effect
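Cells seeded at 1,000/well and cultured 4 h, then compounds added followed by HCVcc-Cre virus (~0.5 moi). After 44 h further culture, luciferase substrate was added, plates held 15 min at room temperature, and luminescence read for 15 sec.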
* hit, by the source's call; [ ] = another dose, or the depositor's remark. On the % scale 0 is the no-effect control and ±100 the full control effect.

Results for Cc1ccc(NC(=O)CN(C)CC(=O)Nc2cccc(F)c2)cc1S(=O)(=O)N1CCCCCC1 ?
LASV entry inh: inconclusive; MARV entry inh: inconclusive; HCMV antiviral: -65.9*; FMDV antiviral: 25.1µM*; HCV inh: inconclusive

How did Nc1c(-c2nc(-c3ccccc3Cl)no2)nnn1-c1ccccc1C(F)(F)F do in these assays?
LASV entry inh: 3.6%[46.1 µM]; HCMV antiviral: 20.1; FMDV antiviral: -5.2%

What do the screens show for `O=C(N/N=C/c1cccs1)c1ccccn1`?
LASV entry inh: -3.3%; MARV entry inh: 15.4%; HCMV antiviral: 113.6; FMDV antiviral: 21.3%; HCV inh: 2.4%

Results for CSCCC(c1nnnn1-c1c(C)cccc1C)N1CCN(C/C=C/c2ccccc2)CC1 (stereo unspecified) ?
HCMV antiviral: -18.2; FMDV antiviral: -16.3%

How did CN1CCCC(CNC(=O)c2cnn(-c3ncc4c(n3)-c3ccccc3CC4)c2C2CC2)C1 (stereo unspecified) do in these assays?
FMDV antiviral: -9.6%

What do the screens show for `O=C(C1CC1)N1CCN(c2ccnc3cc(Cl)ccc23)CC1`?
LASV entry inh: 0.9%; MARV entry inh: 1.7%; HCMV antiviral: inconclusive; FMDV antiviral: -13.5%; HCV inh: 5.9%

Results for COc1cc(C(Nc2ccccn2)c2ccc3ccc(C)nc3c2O)cc(OC)c1O (stereo unspecified) ?
LASV entry inh: inconclusive; MARV entry inh: inconclusive; FMDV antiviral: 35.5µM*; HCV inh: -22.3%

Results for CCOc1ccc2[nH]c(=O)c(CN(Cc3cccs3)Cc3nnnn3C(C)(C)C)cc2c1 ?
LASV entry inh: inconclusive; MARV entry inh: inconclusive; HCMV antiviral: inconclusive; HCV inh: -16.0%

Results for COc1ccc(C)cc1S(=O)(=O)N(CC(=O)N1CCOCC1)Cc1ccccc1 ?
LASV entry inh: -2.1%; MARV entry inh: -0.7%; HCMV antiviral: 46.0; HCV inh: 16.3%

How did CC1CC(=O)N(CC(=O)Nc2ccc(Br)cc2)c2ccccc2S1(=O)=O (stereo unspecified) do in these assays?
HCMV antiviral: -64.3*; FMDV antiviral: -21.7%; HCV inh: -3.6%

What do the screens show for `O=c1[nH]c(N/N=C/c2ccccc2Br)nnc1-c1ccccc1`?
LASV entry inh: 9.2%; MARV entry inh: inconclusive; HCMV antiviral: 15.2; FMDV antiviral: 6.0%; HCV inh: -21.0%

Results for CCn1c(SCC(=O)N2CCN(c3ccccc3)CC2)nnc1-c1c[nH]c2ccccc12 ?
HCMV antiviral: -75.3*; FMDV antiviral: inconclusive; HCV inh: 8.91µM*

What do the screens show for `Cn1c(N)c(S(=O)(=O)c2ccc(Br)cc2)c2nc3ccccc3nc21`?
LASV entry inh: 8.1%; MARV entry inh: 6.31µM*; HCMV antiviral: 37.5; FMDV antiviral: 46.9%; HCV inh: -1.4%

Results for CCC1(c2ccccc2)CN(C)C1=O (stereo unspecified) ?
HCMV antiviral: -79.4*; FMDV antiviral: -21.9%

Results for C=CCN1c2ccccc2[C@]23CCC(=O)N(Cc4ccco4)C2=NC(C(=O)OC)=C(C(=O)OC)[C@H]13 ?
MARV entry inh: -1.4%[14.2 µM]

How did CN(C(=O)CSc1nc2ccc(NC(=O)c3ccco3)cc2s1)c1ccccc1 do in these assays?
LASV entry inh: -33.3%[46.1 µM]; MARV entry inh: inconclusive; HCMV antiviral: inconclusive; FMDV antiviral: inconclusive

Results for CC[C@@H]1CCC[C@@H](O)[C@@H](C)C(=O)O[C@H](C)[C@@H](C)C/C=C(C)/C(OC)=C\C(=O)N(C)C([C@@H](C)CC)C(=O)N(C)[C@@H](C(C)C)C(=O)N(C)[C@@H](COC)C(=O)N2CCC[C@H]2C(=O)N(C)[C@@H](C(C)C)C(=O)N2CCC[C@H]2C(=O)O1 (stereo partly specified) ?
HCMV antiviral: -101.9*; FMDV antiviral: inconclusive

Results for O=C(c1cc2ccccc2oc1=O)N1CCN(c2ccc(Cl)cc2)CC1 ?
LASV entry inh: 6.4%[46.1 µM]; MARV entry inh: 8.9%[46.1 µM]; HCMV antiviral: -2.0; FMDV antiviral: -19.0%

What do the screens show for `CCn1c(CNC(=O)c2ccc(OC)cc2)nnc1SCC(=O)Nc1cccc(C)c1`?
LASV entry inh: 4.8%[46.1 µM]; MARV entry inh: 24.7%[46.1 µM]; HCMV antiviral: 19.5; FMDV antiviral: -8.6%

What do the screens show for `CC(C)Sc1nc2c(c(=O)[nH]c(=O)n2C)n1CC(O)COc1ccccc1` (stereo unspecified)?
LASV entry inh: inconclusive; MARV entry inh: -21.7%[46.1 µM]; HCMV antiviral: inconclusive; FMDV antiviral: -25.9%; HCV inh: 5.1%

Results for COc1ccc(/C=C/C(=O)NCc2cn(C)nc2C)cc1COc1ccc(Cl)cc1Br ?
LASV entry inh: inconclusive; MARV entry inh: inconclusive; HCMV antiviral: 12.0; FMDV antiviral: -8.5%; HCV inh: inconclusive

How did CCc1ccc(NC(=O)C(CC)n2c(=O)c(-c3ccccc3NC(C)=O)nc3ccccc32)cc1 (stereo unspecified) do in these assays?
LASV entry inh: 13.6%[46.1 µM]; MARV entry inh: 2.7%[46.1 µM]; HCMV antiviral: -90.9*; FMDV antiviral: inconclusive

Results for Cc1ccc(CN(C(=O)COc2c(C)cccc2C)C2CCS(=O)(=O)C2)o1 (stereo unspecified) ?
LASV entry inh: 4.2%[46.1 µM]; MARV entry inh: -11.6%[46.1 µM]; HCMV antiviral: inconclusive; FMDV antiviral: -15.8%

Results for CCN(CC)S(=O)(=O)c1ccc(C)c(NC(=O)CNc2cccc(S(=O)(=O)N3CCCC3)c2)c1 ?
LASV entry inh: -28.3%[46.1 µM]; MARV entry inh: -21.4%; HCMV antiviral: inconclusive; FMDV antiviral: inconclusive; HCV inh: 10µM*

Results for COc1cc(C(=O)Nc2cccc3cccnc23)cc(OC)c1OC ?
LASV entry inh: inconclusive; MARV entry inh: -26.8%; HCMV antiviral: -12.4; FMDV antiviral: inconclusive; HCV inh: inconclusive

How did CCC(SC1=NCCS1)C(=O)Nc1nnc(-c2ccccc2OC)s1 (stereo unspecified) do in these assays?
HCMV antiviral: -97.3*; FMDV antiviral: -5.5%; HCV inh: 13.0%

What do the screens show for `C=CCn1cccc(C(=O)Nc2ccc(SC)cc2)c1=O`?
FMDV antiviral: -10.4%; HCV inh: inconclusive

Results for CCOc1ccccc1Nc1ncnc2ccccc12 ?
LASV entry inh: -7.9%; MARV entry inh: -10.2%; HCMV antiviral: -16.9; FMDV antiviral: -31.8%; HCV inh: 10µM*

How did COc1ccc(C(=O)NCC(=O)N2CCN(c3ccc(F)cc3)CC2)cc1 do in these assays?
LASV entry inh: 5.7%[46.1 µM]; MARV entry inh: -1.6%[46.1 µM]; HCMV antiviral: -64.0*; FMDV antiviral: 0.6%; HCV inh: 7.7%

How did COc1ccc(NC(=O)C2CCN(S(=O)(=O)c3cn(C)cn3)CC2)cc1Cl do in these assays?
LASV entry inh: 18.3%[46.1 µM]; HCMV antiviral: -5.3; FMDV antiviral: -10.7%

Results for CCCN(CCC)C(=O)CC(c1ccccc1)c1ccc(C)cc1O (stereo unspecified) ?
LASV entry inh: 28.5%[14.3 µM]; MARV entry inh: inconclusive; HCMV antiviral: -69.7*; FMDV antiviral: -20.2%

How did COc1ccc(CNC(=O)c2cnn(-c3nccc(-c4ccco4)n3)c2C)cc1OC do in these assays?
FMDV antiviral: 35.0%

Results for COc1ccc(S(=O)(=O)N(CCO)c2ccccc2CN(C)C/C=C/c2ccc(Cl)cc2)cc1 ?
FMDV antiviral: -21.0%

Screening results: PubChem, National Center for Advancing Translational Sciences (NCATS)
